Source: ChEMBL document CHEMBL4513216, “Probing the Open Global Health Chemical Diversity Library for Multistage-Active Starting Points for Next-Generation Antimalarials” (ACS Infect Dis, 2020)
The campaign covered roughly 69,000 compounds. About 8,600 (12%) showed an effect of 50% or more. Many of the other results were omitted from the sample, so strong results are more common in it than they were.

tested on: Plasmodium berghei; assay: Screen against P. berghei liver stage (PbLuc), transformed with Luciferase, at 10uM; assay type: functional, HepG2; conditions: tested at 10 uM

SMILES	INHIBITION [%]
c1ccc(CN2CCc3ncnc(-c4ccsc4)c3CC2)nc1	19.9
COc1cccc(CN2CC[C@H](c3nnc(C)o3)C2)c1	-30
CCc1nc2ccccc2c(=O)n1CC1(O)CCN(C(=O)C(C)C)CC1	35.2
CCn1nc(C)c(S(=O)(=O)Nc2ccccc2C(=O)OC)c1C	29.7
COc1cc(CNC(=O)c2c(C)noc2C)ccn1	32.15
CCOc1ncccc1NC(=O)NCC(C)O (configuration not stated)	-1.14
Cc1ccc(CN(CCCN2CCOCC2)Cc2cnn(C)c2)o1	30.15
CC(=O)Nc1ccc(SCC(O)COCc2ccccc2)cc1 (configuration not stated)	16.6
Cc1c(Br)c(C(=O)NC(C)c2ccccc2)nn1C (configuration not stated)	-38.2
Cc1nc(CN(C)C(=O)C2CCC(=O)N(CCN(C)C)C2)cs1 (configuration not stated)	20.8
COc1ccccc1OCCNCc1c(C(C)C)nn(C)c1N(C)C	31.3
CCCNC(=O)CNc1ccc2c(c1)N(C(=O)OC(C)(C)C)CCC2	87.2
COc1cccc(C(CO)NC(=O)Cc2ccc(F)c(Br)c2)c1 (configuration not stated)	22.6
CSCC(=O)N1CCCN(c2ccncc2C)CC1	49.2
CNc1nc2c(c(C(=O)N3CCCC3)n1)CN(C(=O)C1CCCC1)CC2	43.4
CNc1ncc(C(=O)N[C@H]2CN(CCCSC)C[C@@H]2C2CC2)cn1	1.71
NC(=O)CC1c2cccnc2C(=O)N1Cc1ccccc1 (configuration not stated)	-16.4
Cc1nc(CCCNC(=O)C2CC(=O)N(C3CCCC3)C2)sc1C (configuration not stated)	44.7
CC(=O)Nc1ncc(S(=O)(=O)Nc2ccc3c(c2)OCCO3)s1	81.4
c1csc(C(CNCc2cccc3c2OCO3)N2CCOCC2)c1 (configuration not stated)	61.9
COc1cccc(OCCNS(C)(=O)=O)c1	-0.614
CC(C)Cn1nnnc1SC(C(=O)NCc1cccnc1)C(C)C (configuration not stated)	16.9
CCC(C(=O)NCC1=CCCN(C)C1)c1ccccc1 (configuration not stated)	0.348
CC(C)NC(=O)N1CCC2(CC1)Cc1ccccc1CNC2=O	29.5
CCS(=O)(=O)N1CCCC2(CCCN2C(=O)c2cn(C)cn2)C1 (configuration not stated)	61.9
CNS(=O)(=O)CC(=O)N(Cc1c(F)cccc1F)C1CCCC1	-5.59

SMILES	INHIBITION [%]
Cn1ccc(CN2CC(Cc3nccc4cc[nH]c34)C2)n1	41.5
O=C1CC2(CCCC2)CC(=O)N1Cc1ncccn1	29.4
COc1ccc(CN(Cc2cncn2C)CC2CCCO2)c(OC)c1 (configuration not stated)	50
O=C(CCO)N1CCC2(CCc3ccc(-c4ccoc4)cc32)CC1	0.923
COC(=O)c1cnc(C(=O)N(c2ccc(OC)c(F)c2)C(C)C)cn1	-54.5
Cc1cncc(C(=O)N2Cc3ccccc3C3(CCN(C)CC3)C2)c1	39.2
Cn1ncc(NC(=O)Cn2ccc(-c3ccc(F)cc3)n2)n1	52.2
CC(=O)NCCNC(=O)N(C)Cc1ccc2c(c1)OCCO2	56.6
O=C(CN1CCC(C(=O)c2cc(F)ccc2F)CC1)NC1CC1	56.5
O=C(c1ccnnc1)N1C[C@H]2CCC[C@@]2(COCC2CCOCC2)C1	43.8
COc1ccc(CN2CC[C@@H]3CN(S(C)(=O)=O)CCO[C@@H]3C2)cc1	-0.804
Cn1cccc1C(=O)N1CCC2(CC1)CN(c1ccccn1)CCO2	28.5
CC1c2ncc(Cn3cccn3)n2CCN1Cc1ccccn1 (configuration not stated)	58.4
COCCc1noc(CN2CCCC2Cn2cccn2)n1 (configuration not stated)	38.8
CC(C)NC(=O)N1CCn2c(nnc2C2CCCN2)C1 (configuration not stated)	23.4
CC(C)c1nc(CN(C)S(=O)(=O)c2cccs2)cs1	55.4
CN(C)C1CCN(C(=O)c2cc(-c3ccn(C)n3)n3ccccc23)CC1	62.9
NCC1CCC2(CCN(C(=O)c3ccccn3)CC2)CO1 (configuration not stated)	38.5
CN1CCc2[nH]nc(C(=O)N3CCCC4(CC3)CNC(=O)O4)c2C1 (configuration not stated)	46.1
Cc1cccc(OCCN2CCN(Cc3noc(C)n3)CC2)c1	30.6
CCc1noc(C(C)N(C)CC(=O)Nc2cccc(C)n2)n1 (configuration not stated)	-29.2
CC(=O)N1CCCC(c2ccc(Cc3ccccc3)cn2)C1 (configuration not stated)	37.6
CS(=O)(=O)NC[C@]12COC[C@H]1CN(Cc1ccc3c(c1)OCO3)C2	38.5
COC(=O)C1CCCCN1C(=O)c1cn(C/C=C/c2ccccc2)nn1 (configuration not stated)	9.79
CCC(CO)N(Cc1cccnc1)C(=O)c1ccc(C)[nH]c1=O (configuration not stated)	35.1
CCC1(CO)CCCN(Cc2nccn2Cc2ccccc2)C1 (configuration not stated)	-82.2
